The whole screen tested about 3,200 compounds, of which about 75 (2%) showed an effect of 50% or more. The list comes from a sample in which strong results are over-represented; it also holds similar structures and randomly drawn compounds.
What follows are compounds tested on T1, S. aureus MSSA476. Settings: relative growth, OD600, TSB; 25 µM; inhibitor.
T1 construct: MSSA476
Set-up: species or system S. aureus MSSA476 (TSB) or V. cholerae SAD30 (LB); 384-well bacterial growth screen at 25 uM, OD600 relative to DMSO control

Row | SMILES | % of control remaining [%]
1 | CCCn1c(N)c(C(=O)CCl)c(=O)n(C)c1=O [10-H12, 6-amino-5-(2-chloroacetyl)-3-methyl-1-propyl-1,2,3,4-tetrahydropyrimidine-2,4-dione] | 92.8125
2 | C=CC(=O)Nc1ccc(S(C)(=O)=O)cc1OCC [2-C08, N-(2-ethoxy-4-methanesulfonylphenyl)prop-2-enamide] | 116.275
3 | Cc1cc(C(=O)CCl)c(C)n1-c1cccc(Cl)c1 [10-N18, 2-chloro-1-[1-(3-chlorophenyl)-2,5-dimethyl-1H-pyrrol-3-yl]ethan-1-one] | 100.313
4 | CC(C)n1ccnc1C(=O)CCl [10-H10, 2-chloro-1-[1-(propan-2-yl)-1H-imidazol-2-yl]ethan-1-one] | 2.1875
5 | C=CC(=O)NCC1=NOCC1 [3-G16, N-[(4,5-dihydro-1,2-oxazol-3-yl)methyl]prop-2-enamide] | 95.7771
6 | N#Cc1ccc(N2C(=O)C=CC2=O)cc1 [10-B09, 4-(2,5-dioxo-2,5-dihydro-1H-pyrrol-1-yl)benzonitrile] | 133.438
7 | Cc1cccc(-n2c(C)cc(C(=O)CCl)c2C)c1 [10-A22, 2-chloro-1-[2,5-dimethyl-1-(3-methylphenyl)-1H-pyrrol-3-yl]ethan-1-one] | 138.438
8 | C=CC(=O)NCc1nc(C2CC2)cs1 [2-A19, N-[(4-cyclopropyl-1,3-thiazol-2-yl)methyl]prop-2-enamide] | 138.207
9 | O=C(CCl)NCC(=O)Nc1ccc(F)c(F)c1 [4-L16, 2-chloro-N-{[(3,4-difluorophenyl)carbamoyl]methyl}acetamide] | 109.004
10 | CC(Cl)C(=O)N1CCCC(NS(=O)(=O)c2cccc(F)c2)C1 (stereo not drawn) [7-C13, N-[1-(2-chloropropanoyl)piperidin-3-yl]-3-fluorobenzene-1-sulfonamide] | 102.355
11 | C=CC(=O)N1CCN(Cc2cc(=O)n3ccsc3n2)CC1 [3-F22, 7-{[4-(prop-2-enoyl)piperazin-1-yl]methyl}-5H-[1,3]thiazolo[3,2-a]pyrimidin-5-one] | 101.698
12 | CCN(CC(=O)NC1CCS(=O)(=O)C1)C(=O)CCl (stereo not drawn) [4-I19, 2-chloro-N-{[(1,1-dioxo-1lambda6-thiolan-3-yl)carbamoyl]methyl}-N-ethylacetamide] | 127.68
13 | C=CC(=O)N1CCCN(C(=O)c2ccc(OC)cc2)CC1 [3-A21, 1-[4-(4-methoxybenzoyl)-1,4-diazepan-1-yl]prop-2-en-1-one] | 128.864
14 | Cc1cc(C(=O)CCl)c(C)n1CCc1ccc(Cl)cc1 [10-N16, 2-chloro-1-{1-[2-(4-chlorophenyl)ethyl]-2,5-dimethyl-1H-pyrrol-3-yl}ethan-1-one] | 5.9375
15 | C=CC(=O)NCCc1nnc(C)s1 [3-G22, N-[2-(5-methyl-1,3,4-thiadiazol-2-yl)ethyl]prop-2-enamide] | 111.45
16 | NC(=O)Nc1ccc(C(=O)CCl)cc1 [10-J07, [4-(2-chloroacetyl)phenyl]urea] | 55.625
17 | O=C(CCl)NC1CC(=O)N(c2cccc(C(F)(F)F)c2)C1 (stereo not drawn) [5-E09, 2-chloro-N-{5-oxo-1-[3-(trifluoromethyl)phenyl]pyrrolidin-3-yl}acetamide] | 113.661
18 | O=C(CCl)N1N=C(c2cccs2)CC1c1ccccc1O (stereo not drawn) [4-K20, 2-chloro-1-[5-(2-hydroxyphenyl)-3-(thiophen-2-yl)-4,5-dihydro-1H-pyrazol-1-yl]ethan-1-one] | 3.049
19 | CC(Cl)C(=O)N(Cc1ccc(Cl)cc1)Cc1cnn(C)c1 (stereo not drawn) [5-P17, 2-chloro-N-[(4-chlorophenyl)methyl]-N-[(1-methyl-1H-pyrazol-4-yl)methyl]propanamide] | 95.4463
20 | NC(=O)COc1ccc(C(=O)CCl)cc1 [10-M07, 2-[4-(2-chloroacetyl)phenoxy]acetamide] | 111.563
21 | CC1CSc2ccccc2N(C(=O)CCl)C1 (stereo not drawn) [5-H07, 2-chloro-1-(3-methyl-2,3,4,5-tetrahydro-1,5-benzothiazepin-5-yl)ethan-1-one] | 104.554
22 | O=C1C=CC(=O)N1c1cc(C(F)(F)F)ccc1Cl [10-G09, 1-[2-chloro-5-(trifluoromethyl)phenyl]-2,5-dihydro-1H-pyrrole-2,5-dione] | 133.75
23 | O=C(CCl)N1CCOc2c1cccc2C(F)(F)F [5-G08, 2-chloro-1-[8-(trifluoromethyl)-3,4-dihydro-2H-1,4-benzoxazin-4-yl]ethan-1-one] | 0.3643
24 | N#CC(=Cc1c(F)c(F)c(F)c(F)c1F)C(=O)NC1CCCCC1 [8-O15, 2-cyano-N-cyclohexyl-3-(2,3,4,5,6-pentafluorophenyl)prop-2-enamide] | 32.5311

Row | SMILES | % of control remaining [%]
25 | N#Cc1cc([N+](=O)[O-])ccc1NC(=O)CCl [4-O09, 2-chloro-N-(2-cyano-4-nitrophenyl)acetamide] | 100.619
26 | O=C(CCl)NC(Cc1ccccc1)c1ccccc1F (stereo not drawn) [7-N10, 2-chloro-N-[1-(2-fluorophenyl)-2-phenylethyl]acetamide] | 83.5165
27 | COCC(NC(=O)C(C)Cl)c1ccccn1 (stereo not drawn) [6-B13, 2-chloro-N-[2-methoxy-1-(pyridin-2-yl)ethyl]propanamide] | 95.6098
28 | O=C(CCl)Nc1ccc(Oc2ccccc2)cc1 [4-J09, 2-chloro-N-(4-phenoxyphenyl)acetamide] | 73.5588
29 | Cl.O=C(CCl)NCC(c1ccccc1Cl)N1CCCC1 (stereo not drawn) [6-G17, 2-chloro-N-[2-(2-chlorophenyl)-2-(pyrrolidin-1-yl)ethyl]acetamide hydrochloride] | 101.415
30 | CC(=O)N1c2ccc(C(=O)CCl)cc2CC1C (stereo not drawn) [10-I20, 1-(1-acetyl-2-methyl-2,3-dihydro-1H-indol-5-yl)-2-chloroethan-1-one] | 66.25
31 | CCS(=O)(=O)N1CCc2cc(C(=O)CCl)ccc21 [10-E18, 2-chloro-1-[1-(ethanesulfonyl)-2,3-dihydro-1H-indol-5-yl]ethan-1-one] | 0.3125
32 | COc1ccccc1NC(=O)c1ccc(NC(=O)CCl)cc1 [4-O17, 4-(2-chloroacetamido)-N-(2-methoxyphenyl)benzamide] | 92.2344
33 | O=C(CCl)N1N=C(c2cccs2)CC1c1ccc(F)cc1 (stereo not drawn) [4-O20, 2-chloro-1-[5-(4-fluorophenyl)-3-(thiophen-2-yl)-4,5-dihydro-1H-pyrazol-1-yl]ethan-1-one] | 137.589
34 | CC(Cl)C(=O)Nc1sc2c(c1C#N)CCCCC2 (stereo not drawn) [5-B20, 2-chloro-N-{3-cyano-4H,5H,6H,7H,8H-cyclohepta[b]thiophen-2-yl}propanamide] | 104.918
35 | C=CC(=O)N1CCC(C(=O)N2CCN(CC(C)C)C(=O)C2C)CC1 (stereo not drawn) [2-B08, 3-methyl-1-(2-methylpropyl)-4-[1-(prop-2-enoyl)piperidine-4-carbonyl]piperazin-2-one] | 92.6023
36 | O=C(CCl)Nc1nc(-c2ccccc2)cs1 [4-L04, 2-chloro-N-(4-phenyl-1,3-thiazol-2-yl)acetamide] | 143.306
37 | CC(Cl)C(=O)Nc1ccc(Cl)cc1Cl (stereo not drawn) [4-L17, 2-chloro-N-(2,4-dichlorophenyl)propanamide] | 92.9967
38 | CSc1ccc(C=C(C#N)C(=O)Nc2cccc(Cl)c2C)cc1 [8-N11, N-(3-chloro-2-methylphenyl)-2-cyano-3-[4-(methylsulfanyl)phenyl]prop-2-enamide] | 130.788
39 | CCOc1ccc(-n2c(C)cc(C(=O)CCl)c2C)cc1 [10-K08, 2-chloro-1-[1-(4-ethoxyphenyl)-2,5-dimethyl-1H-pyrrol-3-yl]ethan-1-one] | 38.75
40 | O=C(CCl)NC1CCS(=O)(=O)c2ccc(F)cc21 (stereo not drawn) [7-H06, 2-chloro-N-(6-fluoro-1,1-dioxo-3,4-dihydro-2H-1lambda6-benzothiopyran-4-yl)acetamide] | 94.1915
41 | C=CC(=O)Nc1cc(NC(=O)c2ccc([N+](=O)[O-])o2)ccc1F [3-J04, N-[4-fluoro-3-(prop-2-enamido)phenyl]-5-nitrofuran-2-carboxamide] | -4.528
42 | CN(c1ccc(C(=O)CCl)cc1)S(C)(=O)=O [10-F19, N-[4-(2-chloroacetyl)phenyl]-N-methylmethanesulfonamide] | -0.3125
43 | N#CC(C(=O)CCl)=C1NC2=C(CCc3ccccc32)S1 [10-N10, 4-chloro-2-{1H,2H,4H,5H-naphtho[1,2-d][1,3]thiazol-2-ylidene}-3-oxobutanenitrile] | 59.6875
44 | C=CC(=O)NC(Cc1ccccc1)c1ccccn1 (stereo not drawn) [2-K14, N-[2-phenyl-1-(pyridin-2-yl)ethyl]prop-2-enamide] | 109.312
45 | Cn1ccnc1C(=O)CCl [10-C15, 2-chloro-1-(1-methyl-1H-imidazol-2-yl)ethan-1-one] | 93.75
46 | C=CC(=O)N1CCC(Cn2nc(C)cc2C)CC1 [2-C17, 1-{4-[(3,5-dimethyl-1H-pyrazol-1-yl)methyl]piperidin-1-yl}prop-2-en-1-one] | 100.957
47 | CCc1nsc(N2CCN(C(=O)C(C#N)=Cc3ccco3)CC2)n1 [9-K05, 2-[4-(3-ethyl-1,2,4-thiadiazol-5-yl)piperazine-1-carbonyl]-3-(furan-2-yl)prop-2-enenitrile] | 96.779
48 | CCOc1ccc(N2C(=O)C=CC2=O)cc1 [10-A14, 1-(4-ethoxyphenyl)-2,5-dihydro-1H-pyrrole-2,5-dione] | 141.563

— PMC11995724, “Antibiotic target discovery by integrated phenotypic and activity-based profiling of electrophilic fragments” (Cell chemical biology, 2025)
